Results published in PubChem BioAssay.
Active and inactive are the calls of the source.

Columns and labels:
[1] = optical density shifts of acrAB sulA E. coli – strain DRC41, OD650, 48 h, E. coli filamentation inducer project, primary screen (AID 1152); conditions: higher = more signal, called active from +8 up or from −8 down;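 also: E. coli MC1000 strain DRC41 lacking acrAB efflux pump and sulA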
[2] = probe aLefty1 binding on compound microarray – biochemical, small-molecule microarray, 635/667 nm fluorescence, primary screen (AID 1153); conditions: higher = more signal;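 also: score merges spot fluorescence with signal-to-noise ratio from the scanned slide images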
[3] = plasmodial surface anion channel blockers, osmotic lysis – cell-based, P. falciparum Indochina, OD700, 1 h, primary screen (AID 1154); conditions: P. falciparum Indochina infected RBC osmotic lysis, higher = more signal, called active from +8 up or from −8 down
[4] = plasmodial surface anion channel blockers, osmotic lysis – cell-based, P. falciparum Indochina, OD700, 2 h, primary screen (AID 1155);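 also: lysis reports solute entry through the parasite surface anion channel PSAC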; conditions: P. falciparum Indochina infected erythrocytes, higher = more signal, called active from +8 up or from −8 down
[5] = changes in parasitized red cell lysis, either direction – P. falciparum Indochina, OD700, 3 h, PSAC antagonist project, primary screen (AID 1156); conditions: P. falciparum-infected erythrocytes, osmotic lysis, higher = more signal, called active from +8 up or from −8 down
[6] = plasmodial surface anion channel blockers, osmotic lysis – cell-based, P. falciparum Indochina, OD700, 18 h, primary screen (AID 1157); conditions: P. falciparum Indochina infected erythrocytes, osmotic lysis OD700, 18 h; higher = more signal, called active from +8 up or from −8 down
[7] = S6 kinase pathway phospho-S6 level changes – cell-based, A549, cytoblot, luminescence, serum-stimulated, primary screen (AID 1158); conditions: 5 h, higher = more signal;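 also: serum-stimulated A549 lung adenocarcinoma cells; signal is phosphorylated S6 detected by cytoblot immunostaining with HRP secondary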
[8] = biological target: NADPH oxidase 2 (Homo sapiens) (UniProt P04839); experiment: compounds shifting NOX2 Amplex Red fluorescence – cell-based, HEK293-NOX2, PMA-stimulated, NOX inhibitor project, primary screen (AID 1159); conditions: 45 min, higher = more signal, called active from +8 up or from −8 down; also: test concentration not given here
[9] = biological target: NADPH oxidase 4 (Homo sapiens) (UniProt Q9NPH5); experiment: compounds shifting NOX4 Amplex Red fluorescence – cell-based, HEK293-NOX4, tetracycline-induced, NOX inhibitor project, primary screen (AID 1160); conditions: HEK293-NOX4, Amplex Red H2O2 fluorescence, 45 min; higher = more signal, called active from +8 up or from −8 down
[10] = biological target: NADPH oxidase 5 (Homo sapiens) (UniProt Q96PH1); experiment: compounds shifting NOX5 Amplex Red fluorescence – cell-based, HEK293-NOX5, NOX inhibitor project, primary screen (AID 1161); conditions: HEK293-NOX5, ionomycin, 45 min, higher = more signal
[11] = compound effects on lung adenocarcinoma cell viability – A549, calcein-AM fluorescence, 48 h, basal, profiling panel (AID 1162); conditions: higher = more signal; also: test concentration not given here
[12] = compound effects on differentiated 3T3-L1 adipocyte viability – cell-based, 3T3-L1 adipocytes, calcein-AM fluorescence, 48 h, basal, profiling panel (AID 1163); conditions: 3T3-L1 adipocytes viability, higher = more signal; also: test concentration not given here
[13] = compound effects on hepatocellular carcinoma cell viability – HepG2, calcein-AM fluorescence, 48 h, basal, profiling panel (AID 1164); conditions: higher = more signal; also: test concentration not given here
[14] = compound effects on multiple myeloma cell viability – MM1S, calcein-AM fluorescence, 48 h, basal, profiling panel (AID 1165); conditions: higher = more signal; also: test concentration not given here
[15] = calcein-AM signal in unstimulated myeloma cells – cell-based, calcein-AM fluorescence, 48 h, PK04 Diversity Set, profiling panel (AID 1166); conditions: RPMI8226 myeloma viability, higher = more signal;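 also: cells grown under basal conditions without added stimulus; test concentration not given here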
[16] = JC-1 mitochondrial signal, unstimulated HepG2 cells – cell-based, JC-1 fluorescence, 24 h, 100 nL compound, profiling panel (AID 1167); conditions: HepG2 mitochondrial potential, higher = more signal; also: test concentration not given here
[17] = JC-1 mitochondrial signal, unstimulated adipocytes – cell-based, JC-1 fluorescence, 3T3-L1 adipocytes, 24 h, 100 nL compound, profiling panel (AID 1168); conditions: JC-1 mitochondrial fluorescence, higher = more signal, called active from +8 up or from −8 down; also: test concentration not given here
[18] = JC-1 mitochondrial signal, unstimulated myeloma cells – cell-based, JC-1 fluorescence, RPMI8226, 24 h, 100 nL compound, profiling panel (AID 1169); conditions: JC-1 mitochondrial potential fluorescence, higher = more signal; also: test concentration not given here
[19] = JC-1 mitochondrial signal, unstimulated MM1S myeloma – cell-based, JC-1 fluorescence, 24 h, 100 nL compound, profiling panel (AID 1170); conditions: MM1S mitochondrial potential, higher = more signal; also: test concentration not given here
[20] = resazurin metabolic signal in A549 cells – cell-based, resazurin fluorescence, 24 h, PK04 Diversity Set, profiling panel (AID 1171); conditions: A549 viability, higher = more signal, called active from +8 up or from −8 down; also: test concentration not given here

NADPH oxidase 4 (Homo sapiens), sequence (Q9NPH5 whole entry, looked up): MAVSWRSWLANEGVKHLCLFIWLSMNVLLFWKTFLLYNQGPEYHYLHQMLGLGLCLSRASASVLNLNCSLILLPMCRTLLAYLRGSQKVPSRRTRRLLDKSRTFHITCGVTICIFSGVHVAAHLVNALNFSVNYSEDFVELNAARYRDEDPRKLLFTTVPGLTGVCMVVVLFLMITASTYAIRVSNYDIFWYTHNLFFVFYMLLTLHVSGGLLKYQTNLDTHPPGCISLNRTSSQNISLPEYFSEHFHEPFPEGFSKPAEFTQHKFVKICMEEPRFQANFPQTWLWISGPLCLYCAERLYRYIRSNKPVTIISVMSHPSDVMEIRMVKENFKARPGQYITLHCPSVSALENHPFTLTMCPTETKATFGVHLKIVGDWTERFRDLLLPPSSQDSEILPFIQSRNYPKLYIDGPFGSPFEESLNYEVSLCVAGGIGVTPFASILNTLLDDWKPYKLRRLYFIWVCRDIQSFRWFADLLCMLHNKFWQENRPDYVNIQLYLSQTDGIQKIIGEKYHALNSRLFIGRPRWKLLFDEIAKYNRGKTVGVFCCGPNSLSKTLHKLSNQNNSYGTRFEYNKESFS
NADPH oxidase 2 (Homo sapiens), sequence (P04839 whole entry, looked up): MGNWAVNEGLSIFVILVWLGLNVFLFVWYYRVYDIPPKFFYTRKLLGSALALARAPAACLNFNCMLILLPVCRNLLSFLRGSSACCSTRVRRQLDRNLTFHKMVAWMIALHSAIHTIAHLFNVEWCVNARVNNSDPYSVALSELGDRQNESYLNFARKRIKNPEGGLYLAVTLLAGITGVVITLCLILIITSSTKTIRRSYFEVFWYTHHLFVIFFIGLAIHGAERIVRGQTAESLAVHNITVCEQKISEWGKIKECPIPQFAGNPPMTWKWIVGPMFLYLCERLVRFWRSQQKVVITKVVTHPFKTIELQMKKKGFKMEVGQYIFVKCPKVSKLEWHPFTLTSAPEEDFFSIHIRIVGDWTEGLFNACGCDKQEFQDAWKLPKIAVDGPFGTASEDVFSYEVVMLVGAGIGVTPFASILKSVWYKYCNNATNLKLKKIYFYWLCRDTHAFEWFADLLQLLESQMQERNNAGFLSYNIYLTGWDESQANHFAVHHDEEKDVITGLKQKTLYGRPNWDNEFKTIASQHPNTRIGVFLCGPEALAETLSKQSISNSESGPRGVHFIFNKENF
NADPH oxidase 5 (Homo sapiens), sequence (Q96PH1 whole entry, looked up): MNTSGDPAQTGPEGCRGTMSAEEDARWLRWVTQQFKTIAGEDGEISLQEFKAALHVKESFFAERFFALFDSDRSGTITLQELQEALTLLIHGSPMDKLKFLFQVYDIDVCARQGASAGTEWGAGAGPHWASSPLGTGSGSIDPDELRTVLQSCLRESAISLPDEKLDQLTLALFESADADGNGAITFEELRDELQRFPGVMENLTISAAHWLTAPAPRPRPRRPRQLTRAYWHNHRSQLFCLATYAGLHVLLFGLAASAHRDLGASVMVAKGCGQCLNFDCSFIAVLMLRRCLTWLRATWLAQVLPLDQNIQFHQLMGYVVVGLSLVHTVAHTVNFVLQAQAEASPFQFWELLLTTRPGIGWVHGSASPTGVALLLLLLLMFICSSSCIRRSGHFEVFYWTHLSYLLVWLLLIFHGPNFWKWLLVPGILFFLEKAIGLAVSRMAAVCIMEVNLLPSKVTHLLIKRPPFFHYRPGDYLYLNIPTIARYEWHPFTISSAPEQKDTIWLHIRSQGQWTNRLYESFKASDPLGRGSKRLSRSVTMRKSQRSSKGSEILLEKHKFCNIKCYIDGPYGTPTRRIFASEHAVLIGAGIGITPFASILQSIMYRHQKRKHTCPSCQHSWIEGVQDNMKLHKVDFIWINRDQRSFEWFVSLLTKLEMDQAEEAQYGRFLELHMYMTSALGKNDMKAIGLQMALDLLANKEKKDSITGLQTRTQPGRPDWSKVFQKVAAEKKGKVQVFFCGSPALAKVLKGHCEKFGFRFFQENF

SMILES	z-score [1]	composite z-score [2]	z-score [3]	z-score [4]	z-score [5]	z-score [6]	z-score [7]	z-score [8]	z-score [9]	z-score [10]	z-score [11]	z-score [12]	z-score [13]	z-score [14]	z-score [15]	z-score [16]	z-score [17]	z-score [18]	z-score [19]	z-score [20]
COC(=O)[C@@H]1N=C(c2ccc(OCCCO)cc2)O[C@@H]1c1ccccc1CN=[N+]=[N-]	0.664 (inactive)	0.881	25 (active)	9.39 (active)	-0.5 (inactive)	1.33 (inactive)	-0.239	-0.817 (inactive)	0.827 (inactive)	0.0949	0.432	-0.446	-0.198	-0.329	-0.717	-1.07	1.43 (inactive)	-0.16	-0.741	1.07 (inactive)
COC(=O)[C@@]1(Cc2ccc(OC)cc2)[C@@H]2[C@@H](CC(=O)[C@H]2CC(=O)C(=O)N2CCCC2)CN1C(=O)c1ccccc1	-1.17 (inactive)	2.14	4.55 (inactive)	0.989 (inactive)	1.07 (inactive)	0.986 (inactive)	0.0676	-0.204 (inactive)	0.65 (inactive)	0.26	-0.515	0.745	0.681	-2.61	-2.94	0.74	-1.62 (inactive)	-1.01	-0.787	-0.189 (inactive)
CC(C)CNC(=O)[C@@H]1c2ccccc2C(=O)N(C2Cc3ccccc3C2)[C@H]1c1ccc(CO)cc1	1.93 (inactive)	0.0861	3.11 (inactive)	0.693 (inactive)	1.18 (inactive)	0.232 (inactive)	0.0629	0.182 (inactive)	1.12 (inactive)	0.105	2.03	0.319	1.74	0.0933	0.362	3.2	0.228 (inactive)	-0.836	0.00489	0.797 (inactive)
COCCCNC(=O)[C@@]1(Sc2ccc(C)cc2)CC(=O)N(C2CCCCC2)[C@@H]1c1ccc(CO)cc1I	-0.251 (inactive)	-0.649	4.53 (inactive)	0.678 (inactive)	0.0232 (inactive)	0.5 (inactive)	-0.0285	0.625 (inactive)	-0.102 (inactive)	1.43	0.564	-0.363	0.0565	-2.54	-2.33	0.634	-0.201 (inactive)	-0.126	-1.24	0.804 (inactive)
Cc1ccc(S[C@]2(C(=O)NCC(F)(F)F)CC(=O)N(C3CCCCC3)[C@@H]2c2ccc(CO)cc2)cc1	0.344 (inactive)	0.123	1.58 (inactive)	0.525 (inactive)	0.621 (inactive)	0.157 (inactive)	-0.14	-0.941 (inactive)	0.03 (inactive)	0.192	0.815	0.132	0.844	-1.03	-0.758	1.11	0.466 (inactive)	0.0558	-0.42	-0.0508 (inactive)
C#CCN([C@H](/C=C/C1CC1)[C@@H](O)Cc1ccccc1)[C@@H](Cc1ccccc1)C(=O)OC	1.3 (inactive)	0.0531	2.62 (inactive)	1.78 (inactive)	-0.345 (inactive)	1.28 (inactive)	0.296	-0.293 (inactive)	0.396 (inactive)	-2.6	-0.509	-0.129	-0.0708	-1.2	-2.55	3.34	0.292 (inactive)	-0.842	-1.33	3.31 (inactive)
COC(=O)[C@@]1(Cc2ccc(F)cc2)[C@H]2c3cc(C(=O)N(C)C)n(CCn4cc([N+](=O)[O-])nc4C)c3C[C@H]2CN1C(=O)c1ccccc1	-2.34 (inactive)	0.0861	0.496 (inactive)	0.288 (inactive)	0.0718 (inactive)	0.544 (inactive)	0.0938	0.762 (inactive)	-0.00316 (inactive)	-0.683	-0.771	-0.417	0.346	-0.737	0.211	0.443	-0.596 (inactive)	0.0282	-0.54	-0.792 (inactive)
Cc1ccc(F)cc1S(=O)(=O)N[C@@H]1CCN(Cc2ccc3c(c2)OCO3)C1	-3.25 (inactive)	-0.0984	1.36 (inactive)	0.491 (inactive)	0.076 (inactive)	0.329 (inactive)	-0.0688	-0.438 (inactive)	-0.228 (inactive)	-0.687	0.923	-0.447	0.326	0.361	-0.525	-0.184	-0.0208 (inactive)	0.302	-0.591	-0.156 (inactive)
C[C@@H](OCc1ccccc1)C1NC(=O)[C@@]23C(=O)N[C@@H](Cc4ccccc4)C2[C@H](C)[C@@]2(C)O[C@H]2C3/C=C/C/C=C\CNC(=O)[C@H](Cc2ccccc2)NC1=O (stereo not given in full)	0.725 (inactive)	-0.0544	1.18 (inactive)	0.012 (inactive)	0.526 (inactive)	0.156 (inactive)	0.858	0.487 (inactive)	0.924 (inactive)	0.349	0.247	0.854	0.235	-1.42	-2.1	0.637	-0.355 (inactive)	-0.497	0.546	-0.792 (inactive)
O=C1c2ccccc2[C@](Cc2ccccc2I)(C(=O)O)[C@H](c2ccc(CO)cc2)N1Cc1ccccc1	0.848 (inactive)	0.223	4.42 (inactive)	-0.579 (inactive)	-0.144 (inactive)	-0.656 (inactive)	1.25	0.516 (inactive)	0.148 (inactive)	1.71	1.48	0.431	1.04	0.295	-1.66	0.275	0.0449 (inactive)	-0.601	-0.349	-1.45 (inactive)
C[C@H]1NC(=O)C([C@@H](C)OCc2ccccc2)NC(=O)[C@@]23C(=O)N[C@@H](Cc4ccccc4)C2[C@H](C)[C@@]2(C)O[C@H]2C3/C=C/C/C=C\CNC1=O (stereo not given in full)	-0.009 (inactive)	-0.0501	1.88 (inactive)	0.58 (inactive)	0.761 (inactive)	0.427 (inactive)	-0.104	-0.118 (inactive)	-1.16 (inactive)	-0.16	0.462	1.44	0.14	-0.0497	-0.23	0.817	0.346 (inactive)	0.0911	0.607	-0.214 (inactive)
COC(=O)[C@@]1(CCC(=O)OC(C)(C)C)N=C(c2ccc(OCCCO)cc2)O[C@H]1c1ccccc1CN=[N+]=[N-]	-0.0301 (inactive)	0.437	21.3 (active)	6.25 (inactive)	0.765 (inactive)	1.4 (inactive)	-0.184	-1.47 (inactive)	-0.475 (inactive)	-0.802	-1.06	-1.3	-2.51	-3.2	-3.95	-1.7	-0.472 (inactive)	-1.12	-1.73	-0.227 (inactive)
CCCCCCc1nc(-c2ccc(OC)nc2)cc2c1[Si](C(C)C)(C(C)C)OC2	-0.45 (inactive)	-0.103	2.62 (inactive)	0.0409 (inactive)	-0.484 (inactive)	-0.179 (inactive)	0.366	-4.66 (inactive)	-2.14 (inactive)	-4.22	-0.848	0.608	0.238	-2.15	-3.11	-1.91	-0.191 (inactive)	-0.791	-0.368	0.552 (inactive)
CCCCC=C[C@@H](NC(=O)c1ccc(C(F)(F)F)cc1)c1ccccc1	-1.96 (inactive)	-0.112	5.47 (inactive)	0.895 (inactive)	-0.427 (inactive)	0.373 (inactive)	-0.0311	-1.51 (inactive)	-1.37 (inactive)	1.1	-1.13	-1.28	-0.63	-0.978	-2.53	-1.65	-1.12 (inactive)	-0.169	-1.27	2.14 (inactive)
CCOC(=O)C1=CC[C@@H](c2ccc(F)cc2)N(S(=O)(=O)c2ccc(C)cc2)[C@H]1c1ccc([N+](=O)[O-])cc1	0.251 (inactive)	-0.0946	1.83 (inactive)	1.12 (inactive)	-0.186 (inactive)	1.22 (inactive)	-0.399	1.36 (inactive)	0.856 (inactive)	1.4	-0.606	-0.415	-0.661	-0.724	0.192	1.65	-0.754 (inactive)	0.235	-0.862	1.8 (inactive)
COC(=O)C1=CC(CCCO)=CC(C2CC2)N(Cc2cccc(OC(F)(F)F)c2)C=C1C(=O)OC (stereo not given)	-1.16 (inactive)	0.193	3.22 (inactive)	0.455 (inactive)	-0.623 (inactive)	0.526 (inactive)	0.204	-0.179 (inactive)	-0.34 (inactive)	0.973	-0.851	0.589	0.525	-0.525	-0.708	1.18	0.767 (inactive)	-0.862	-0.159	0.644 (inactive)
C=C(/C(=C/C[C@H](OC(=O)c1ccncc1)c1ccccc1OCCO)c1cc(C(=O)OC)ccc1OC)C(C)C	-0.458 (inactive)	0.428	14.9 (active)	2.53 (inactive)	2.19 (inactive)	1.02 (inactive)	0.222	1.22 (inactive)	-0.614 (inactive)	-1.29	0.0292	0.322	-0.275	-1.85	-0.122	0.589	-0.617 (inactive)	-0.429	0.00378	1.47 (inactive)
